Experiment [1] is described as follows: Quantitative highthroughput screen to assess conditional lethalithy of NOMO1 cells grown in RPMI1640 with untreated serum (RPMI+s) (AID 1963876).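 For viability: 100% = DMSO wells and 0% = empty wells without cells.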 Note: nearly all actives have a fitted effect of over 35% in size. Note: potency is the fitted concentration of half-maximal effect. In short, it runs like this:
(§1)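 Each medium arm—HPLM with 10% dialyzed FBS, or RPMI1640 with 5 mM glucose and 10% untreated or dialyzed FBS—was screened against an 11-point, 3-fold compound titration for 48 h at 37 °C, with CellTiter-Glo luminescence as endpoint.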

A short description of experiment [2]: Quantitative highthroughput screen to assess conditional lethalithy of NOMO1 cells grown in RPMI1640 with dialyzed fetal bovine serum (RPMI+ds) (AID 1963877).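 For viability: series mostly up to about 46 µM; 100% = DMSO control wells and 0% = empty wells.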 Note: nearly all actives have a fitted effect of over 30% in size. Note: potency is the fitted concentration of half-maximal effect. Summed up:
as §1

Experiment [3] in a line: Quantitative highthroughput screen to assess conditional lethalithy of NOMO1 cells grown in Human Plasma-Like Medium with dialyzed fetal bovine serum (HPLM+ds) (AID 1963878).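 For viability: 100% = DMSO wells and 0% = empty wells on each plate.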 Note: nearly all actives have a fitted effect of over 35% in size. Note: potency is the fitted concentration of half-maximal effect. Summed up: as §1
A short description of experiment [4]: Quantitative highthroughput screen to assess conditional lethalithy of P12 Ichikawa cells grown in Human Plasma-Like Medium with dialyzed fetal bovine serum (HPLM+ds) (AID 1963879). For viability: series mostly up to about 46 µM. Note: nearly all actives have a fitted effect of over 35% in size. Note: potency is the fitted concentration of half-maximal effect. The following applies: Potency: viability. Summed up: as §1
Experiment [5] in a line: Quantitative highthroughput screen to assess conditional lethalithy of P12 Ichikawa cells grown in RPMI1640 with dialyzed fetal bovine serum (RPMI+ds) (AID 1963880).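 For viability: 100% = DMSO wells and 0% = empty wells on each plate.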 Note: nearly all actives have a fitted effect of over 35% in size. Note: potency is the fitted concentration of half-maximal effect. The settings on record: Potency: P12-Ichikawa viability. Summed up: as §1
The nature of experiment [6]: Quantitative highthroughput screen to assess conditional lethalithy of P12 Ichikawa cells grown in RPMI1640 with untreated serum (RPMI+s) (AID 1963881).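 For viability: series mostly up to about 46 µM; 100% = DMSO wells and 0% = empty wells without cells.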 Note: nearly all actives have a fitted effect of over 35% in size. Note: potency is the fitted concentration of half-maximal effect. The following applies: Potency: viability. In short, it runs like this:
as §1

Experiment [7] is described as follows: Quantitative highthroughput screen to assess conditional lethalithy of SEM cells grown in Human Plasma-Like Medium with dialyzed fetal bovine serum (HPLM+ds) (AID 1963882). For viability: series mostly up to about 46 µM. Note: nearly all actives have a fitted effect of over 35% in size. Note: potency is the fitted concentration of half-maximal effect. In short, it runs like this:
as §1

Experiment [8] can be described thus: Quantitative highthroughput screen to assess conditional lethalithy of SEM cells grown in RPMI1640 with unreated serum (RPMI+s) (AID 1963883).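 For viability: 100% = DMSO wells and 0% = empty wells without cells.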 Note: nearly all actives have a fitted effect of over 35% in size. Note: potency is the fitted concentration of half-maximal effect. In short, it runs like this:
as §1

Experiment [9] in a line: Quantitative highthroughput screen to assess conditional lethalithy of SEM cells grown in RPMI1640 with dialyzed fetal bovine serum (RPMI+ds) (AID 1963884).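 For viability: series mostly up to about 46 µM; 100% = DMSO control wells and 0% = empty wells without cells.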 Note: nearly all actives have a fitted effect of over 35% in size. Note: potency is the fitted concentration of half-maximal effect. Summed up:
as §1

The nature of experiment [10]: Cellular viability qHTS for adrenocortical cancer (ACC) cell line SW-13 (AID 1963989).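 Note: cells grown in serum-free medium with ITS supplement; % is set by controls: 0 for no effect and ±100 for the full control effect; nearly all actives have a fitted effect of over 65% in size.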 The settings on record: SW-13 ACC cells viability, CellTiter-Glo, 48 h; activity (max response): active compounds read low. Summed up:
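Viability was read as CellTiter-Glo luminescence after 48 h compound treatment (up to 46 uM final) of SW-13 cells grown serum-free; titration curves were fit with a four-parameter logistic model to give IC50 and efficacy.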

Experiment [11] can be described thus: Cellular viability qHTS for adrenocortical cancer (ACC) cell line NCI-H295R (AID 1963990).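 Note: 0% = DMSO only wells and -100% = full killing with cytotoxic reference compound; nearly all actives have a fitted effect of over 60% in size.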 In short, it runs like this: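 CellTiter-Glo ATP luminescence, read 48 h after compound addition, measured viability of NCI-H295R adrenocortical cells grown serum-free with ITS. Final concentrations spanned up to 46 uM. Data normalized to DMSO and doxorubicin, fitted for IC50 and maximal response.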

Records with an inconclusive call do not appear. Unmarked numbers belong to inactive results. Active and inactive are the calls of the source. Calls come from the whole dose curve; as a rule, active = well fitted curve in the direction sought with a large enough effect; inconclusive = small, poorly fitted or top-dose-only effect, or another doubt; inactive = no such curve, though single readings can be large; an effect the other way counts as inactive or inconclusive.

For `CC(C=CC=C(C)C=CC1=C(C)CCCC1(C)C)=CC=CC=C(C)C=CC=C(C)C=CC1=C(C)CCCC1(C)C`, the Potency result in experiment [1], in experiment [2], in experiment [3], in [4], in experiment [5] and in [6] was “inactive” each time. Further, the Potency result in experiment [7], in experiment [8] and in experiment [9] was “inactive” throughout.

With `O=c1c(-c2ccc(O)cc2)coc2cc(O)ccc12`, the Potency result in [1], in experiment [2], in experiment [3], in experiment [4], in experiment [5] and in experiment [6] was “inactive” each time. Besides, the Potency result in experiment [7], in experiment [8] and in experiment [9] was “inactive” throughout. Further, the activity (max response) in experiment [10] was -14.3%.

Consider `C[C@]12CCC3=C4CCC(=O)C=C4CC[C@@H]3[C@H]1CC[C@@]2(O)CC#N`, for which the Potency entry in [1], in experiment [2], in [3], in experiment [4], in experiment [5] and in [6] was “inactive” each time. The Potency result in experiment [7], in experiment [8] and in experiment [9] was “inactive” throughout.

With `COc1cc(C=CC(=O)CC(=O)C=Cc2ccc(O)c(OC)c2)ccc1O`, the Potency in experiment [1] is 38.2 µM (active); in experiment [2], 42.9 µM (active); in [3] it was 24.1 µM (active); in [4], 21.5 µM (active); in [5] it was 34 µM (active); in experiment [6], 34 µM (active). Also, the Potency was 19.1 µM (active) in [7], 17.1 µM (active) in experiment [8] and 21.5 µM (active) in [9].

Regarding `CC1(O)CC(c2nc(-c3ccc4ccc(-c5ccccc5)nc4c3)c3c(N)nccn23)C1` (configuration not stated), the Potency in [1] was 3.72 µM (active); in experiment [2], 3.72 µM (active); in [3], 2.35 µM (active); in [4], 7.43 µM (active); in [5], 5.9 µM (active); in [6] it was 4.69 µM (active). Moreover, the results for the Potency in [7], in experiment [8] and in experiment [9] were 2.35 µM (active), 1.18 µM (active) and 2.35 µM (active), respectively. Moreover, in experiment [10], the activity (max response) was -21%.

For the compound `CN(C)CCCC1(c2ccc(F)cc2)OCc2cc(C#N)ccc21` (configuration not stated), the Potency result in experiment [1], in experiment [2], in experiment [3], in [4], in experiment [5] and in experiment [6] was “inactive” throughout. For the same compound, the Potency entry in experiment [7], in experiment [8] and in [9] was “inactive” each time.

In the case of `CN1[C@H]2CC[C@H]1CC(OC(=O)c1c[nH]c3ccccc13)C2` (some centres not stated), the Potency result in [1], in experiment [2], in experiment [3], in experiment [4], in experiment [5] and in [6] was “inactive” throughout. Besides, the Potency entry in experiment [7], in [8] and in [9] was “inactive” in each case.

`CC(C)(O)[C@H]1CC[C@@](C)([C@H]2[C@@H](O)C[C@@]3(C)[C@@H]4C[C@H](O[C@@H]5O[C@H](CO)[C@@H](O)[C@H](O)[C@@H]5O)[C@H]5C(C)(C)[C@@H](O[C@@H]6OC[C@@H](O)[C@H](O)[C@@H]6O)CC[C@@]56C[C@@]46CC[C@]23C)O1`: the Potency entry in experiment [1], in experiment [2], in [3], in [4], in experiment [5] and in experiment [6] was “inactive” throughout. Moreover, the Potency entry in experiment [7], in experiment [8] and in experiment [9] was “inactive” throughout.

In the case of `CN1[C@@H]2CCC[C@@H]1CC(NC(=O)c1nn(C)c3ccccc13)C2` (some centres not stated), the Potency result in experiment [1], in experiment [2], in [3], in experiment [4], in experiment [5] and in experiment [6] was “inactive” throughout. Moreover, the Potency entry in [7], in [8] and in experiment [9] was “inactive” each time.

Regarding `OC[C@H]1O[C@@H](Oc2ccc(O)cc2)[C@H](O)[C@@H](O)[C@H]1O`, the Potency result in experiment [1], in [2], in experiment [3], in experiment [4], in [5] and in experiment [6] was “inactive” each time. Moreover, the Potency entry in experiment [7], in experiment [8] and in [9] was “inactive” each time.

Consider `CC(C)(C)[N+]([O-])=Cc1ccc(S(=O)(=O)O)cc1S(=O)(=O)O`, for which the Potency result in experiment [1], in experiment [2], in [3], in experiment [4], in experiment [5] and in experiment [6] was “inactive” in each case. Further, the Potency result in [7], in experiment [8] and in [9] was “inactive” each time.

With `CC1=C(CC(=O)O)c2cc(F)ccc2C1=Cc1ccc(S(C)=O)cc1` (configuration not stated), the Potency result in [1], in [2], in [3], in experiment [4], in experiment [5] and in experiment [6] was “inactive” each time. The Potency result in experiment [7], in experiment [8] and in experiment [11] was “inactive” throughout. In experiment [10], the activity (max response) was 10.2%.

Regarding `CC(C)(C)c1cc(C(=O)O)c(NC(=O)Nc2ccc3[nH]ncc3c2)s1`, the Potency result in [1], in experiment [2], in [3], in experiment [4], in [5] and in experiment [6] was “inactive” each time. Besides, the Potency result in experiment [7], in experiment [8] and in [11] was “inactive” in each case. Besides, the activity (max response) in experiment [10] was -7.47%.

On to `COC(=O)C[C@](O)(CCCC(C)(C)O)C(=O)O[C@@H]1C(OC)=C[C@]23CCCN2CCc2cc4c(cc2[C@H]13)OCO4`, for which the Potency result in experiment [1], in experiment [2], in [3], in [4], in experiment [5] and in experiment [6] was “inactive” in each case. Moreover, the Potency result in [7], in experiment [8], in experiment [9] and in experiment [11] was “inactive” in each case. For the same compound, the activity (max response) in experiment [10] was -15.2%.

The values are drawn from PubChem BioAssay (NCATS).
